Here are results for seven molecules from PMC11062922 (Nature Chemical Biology, 2023).

Read-outs that look alike come from different tables or passages of the source.

Test [1] concerns ABL1. More on the design: species or system human, MV4-11 + K-562 + COLO205 + SK-N-BE2 + OVCAR-8. Conditions: read-out: apparent Kd, compound concentrations: 100 nM and 1000 nM (sheet 'Samples'), n = 1.
The subject of test [2] is ABL2. Also on record: species or system human, MV4-11 + K-562 + COLO205 + SK-N-BE2 + OVCAR-8. Conditions: read-out: apparent Kd, n = 1.
The subject of test [3] is BCR. Also on record: species or system human, MV4-11 + K-562 + COLO205 + SK-N-BE2 + OVCAR-8. Conditions: read-out: apparent Kd, n = 1.
Test [4] deals with FYN. Also on record: species or system human, MV4-11 + K-562 + COLO205 + SK-N-BE2 + OVCAR-8. As to conditions: read-out: apparent Kd, compound concentrations: 100 nM and 1000 nM (sheet 'Samples'), n = 1.
For test [5], the system named is GAK. More on the design: species or system human, MV4-11 + K-562 + COLO205 + SK-N-BE2 + OVCAR-8. Conditions: read-out: apparent Kd, n = 1.
For test [6], the system named is PTK6. More on the design: species or system human, MV4-11 + K-562 + COLO205 + SK-N-BE2 + OVCAR-8. Conditions: read-out: apparent Kd, compound concentrations: 100 nM and 1000 nM (sheet 'Samples'), n = 1.
Test [7] concerns RET. More on the design: species or system human, MV4-11 + K-562 + COLO205 + SK-N-BE2 + OVCAR-8. Conditions: read-out: apparent Kd, compound concentrations: 100 nM and 1000 nM (sheet 'Samples'), n = 1.
The test system of test [8] is RIPK2. More on the design: species or system human, MV4-11 + K-562 + COLO205 + SK-N-BE2 + OVCAR-8. Conditions: read-out: apparent Kd, n = 1.
The test system of test [9] is RIPK3. Also on record: species or system human, MV4-11 + K-562 + COLO205 + SK-N-BE2 + OVCAR-8. As to conditions: read-out: apparent Kd, compound concentrations: 100 nM and 1000 nM (sheet 'Samples'), n = 1.
Test [10] concerns HCK. Also on record: species or system human, MV4-11 + K-562 + COLO205 + SK-N-BE2 + OVCAR-8. Conditions: read-out: apparent Kd, compound concentrations: 100 nM and 1000 nM (sheet 'Samples'), n = 1.
Test [11] concerns LCK. Also on record: species or system human, MV4-11 + K-562 + COLO205 + SK-N-BE2 + OVCAR-8. As to conditions: read-out: apparent Kd, compound concentrations: 100 nM and 1000 nM (sheet 'Samples'), n = 1.
The test system of test [12] is TNK1. More on the design: species or system human, MV4-11 + K-562 + COLO205 + SK-N-BE2 + OVCAR-8. Conditions: read-out: apparent Kd, n = 1.
Test [13] deals with YES1. Also on record: species or system human, MV4-11 + K-562 + COLO205 + SK-N-BE2 + OVCAR-8. As to conditions: read-out: apparent Kd, compound concentrations: 100 nM and 1000 nM (sheet 'Samples'), n = 1.
The test system of test [14] is CLK1. More on the design: species or system human, MV4-11 + K-562 + COLO205 + SK-N-BE2 + OVCAR-8. As to conditions: read-out: apparent Kd, n = 1.
Test [15] relates to CLK4. More on the design: species or system human, MV4-11 + K-562 + COLO205 + SK-N-BE2 + OVCAR-8. Conditions: read-out: apparent Kd; compound concentrations:100 nM and 1000 nM (sheet 'Samples'); n = 1.
Test [16] deals with CSNK2A1;CSNK2A3. More on the design: species or system human, MV4-11 + K-562 + COLO205 + SK-N-BE2 + OVCAR-8. Conditions: read-out: apparent Kd; compound concentrations:100 nM and 1000 nM (sheet 'Samples'); n = 1.
The subject of test [17] is CSNK2A2. More on the design: species or system human, MV4-11 + K-562 + COLO205 + SK-N-BE2 + OVCAR-8. As to conditions: read-out: apparent Kd; compound concentrations:100 nM and 1000 nM (sheet 'Samples'); n = 1.
The target of test [18] is Q6ZSR9 (human, UniProt Q6ZSR9). Also on record: species or system MV4-11 + K-562 + COLO205 + SK-N-BE2 + OVCAR-8. Conditions: read-out: apparent Kd; compound concentrations:100 nM and 1000 nM (sheet 'Samples'); n = 1.
Sequence of Q6ZSR9 (Q6ZSR9 whole entry, looked up): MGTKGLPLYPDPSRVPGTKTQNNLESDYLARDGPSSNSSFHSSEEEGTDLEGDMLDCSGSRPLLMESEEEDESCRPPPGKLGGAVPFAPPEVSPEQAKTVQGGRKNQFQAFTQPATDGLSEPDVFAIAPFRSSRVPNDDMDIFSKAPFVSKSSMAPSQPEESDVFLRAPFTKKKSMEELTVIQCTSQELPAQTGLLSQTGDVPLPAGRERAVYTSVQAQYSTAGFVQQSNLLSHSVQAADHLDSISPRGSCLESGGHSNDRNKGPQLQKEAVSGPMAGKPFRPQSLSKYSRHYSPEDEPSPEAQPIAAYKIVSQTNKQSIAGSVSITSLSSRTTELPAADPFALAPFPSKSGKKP
Setting [19] is: compound concentrations:100 nM and 1000 nM (sheet 'Samples').

On to `Cn1cc(-c2ccc3c(c2)CCN3C(=O)Cc2cccc(Cl)c2)c2c(N)ncnc21` [GSK2606590A], for which the potency estimated from few doses in test [1] (CATDS: 0.26932988266552799) was 1720 nM.

As to `Cc1ccc(O)cc1Nc1ccnc2ccc(C(C)(C)C)cc12` [GW856805X], the potency estimated from few doses in [1] (CATDS: 2.7380804690978401E-2) was 1400 nM; in test [2] (compound concentrations: 100 nM and 1000 nM (sheet 'Samples'), CATDS: 3.3299960088100697E-2), 317 nM; in test [3] (compound concentrations: 100 nM and 1000 nM (sheet 'Samples'), CATDS: 4.5684736172067801E-2), 79.1 nM; in test [4] (CATDS: 4.6328072424656697E-2), 75.5 nM; in test [5] (compound concentrations: 100 nM and 1000 nM (sheet 'Samples'), CATDS: 4.7417196878279499E-2), 70 nM; in test [6] (CATDS: 2.9493928233546299E-2), 718 nM. For the same molecule, the potency estimated from few doses in [7] (CATDS: 4.15605904174959E-2) was 111 nM; in test [8] (compound concentrations: 100 nM and 1000 nM (sheet 'Samples'), CATDS: 0.10546216310876699), 11.1 nM; in test [9] (CATDS: 3.0648006837875299E-2), 540 nM.

Take `CN1CCc2ccc(Nc3nccc(-c4c(-c5cccc(NC(=O)c6c(F)cccc6F)c5)nc5ccccn45)n3)cc2C1.Cl` [GSK1010829B]: the potency estimated from few doses was 1490 nM in [1] (CATDS: 3.3461879574950899E-2); 515 nM in test [2] (compound concentrations: 100 nM and 1000 nM (sheet 'Samples'), CATDS: 5.23803591077244E-2); 732 nM in test [4] (CATDS: 4.4096007495545798E-2); 270 nM in [10] (CATDS: 7.6691780637307694E-2); 180 nM in test [11] (CATDS: 0.10139412977774399); 387 nM in [7] (CATDS: 6.1387367146580003E-2). For the same molecule, the potency estimated from few doses is 1110 nM in test [8] (compound concentrations: 100 nM and 1000 nM (sheet 'Samples'), CATDS: 3.7106800723599898E-2); 550 nM in test [9] (CATDS: 5.0630244265372597E-2); 661 nM in [12] (compound concentrations: 100 nM and 1000 nM (sheet 'Samples'), CATDS: 4.6231570261128598E-2); 225 nM in test [13] (CATDS: 8.6634925532114604E-2).

Consider `N#Cc1cccc(Nc2nccc(-c3cnn4ncccc34)n2)c1` [GW778894X], for which the potency estimated from few doses was 3.93 nM in test [14] (setting [19]), 0.363 nM in test [15], 603 nM in test [16] and 601 nM in [17].

As to `CC(=O)c1c(-c2ccncc2)[nH]c(-c2ccncc2)c1C` [GW493036X], the potency estimated from few doses was 482 nM in [2] (setting [19]); 277 nM in test [3] (setting [19]); 10.9 nM in test [14] (setting [19]); 1.62 nM in test [15]; 1000 nM in test [8] (setting [19]).

Consider `CN(C)Cc1ccc(-c2ccc3c(Nc4ccc(Oc5ccccn5)cc4)ccnc3c2)o1` [GW567148X], for which the potency estimated from few doses in [1] (CATDS: 2.6696820742308999E-2) is 474 nM; in test [2] (compound concentrations: 100 nM and 1000 nM (sheet 'Samples'), CATDS: 2.2474655179730001E-2) it was 716 nM; in [3] (compound concentrations: 100 nM and 1000 nM (sheet 'Samples'), CATDS: 2.3050499166144999E-2) it was 671 nM; in [14] (compound concentrations: 100 nM and 1000 nM (sheet 'Samples'), CATDS: 1.75413407111282E-2) it was 1550 nM; in [4] (CATDS: 2.9409133210556101E-2), 385 nM; in test [5] (compound concentrations: 100 nM and 1000 nM (sheet 'Samples'), CATDS: 2.37556853543167E-2) it was 622 nM. Besides, the potency estimated from few doses in test [10] (CATDS: 0.14804740289448201) was 30.7 nM; in test [11] (CATDS: 3.1046843535100802E-2) it was 345 nM; in test [6] (CATDS: 5.2806540733476098E-2), 134 nM; in test [8] (compound concentrations: 100 nM and 1000 nM (sheet 'Samples'), CATDS: 9.2431358445575804E-2), 57.7 nM; in test [9] (CATDS: 2.29584105489756E-2), 678 nM; in test [12] (compound concentrations: 100 nM and 1000 nM (sheet 'Samples'), CATDS: 3.2421651582332497E-2) it was 316 nM. In addition, in test [13] (CATDS: 6.4400674253028201E-2), the potency estimated from few doses is 97.8 nM.

Regarding `COc1cc2ncn(-c3cc(OCCCc4ccccc4)c(C(N)=O)s3)c2cc1OC` [GSK205189A], the potency estimated from few doses in test [2] (setting [19]) is 956 nM; in [14] (setting [19]) it was 105 nM; in test [15] it was 1340 nM; in test [5] (setting [19]), 663 nM; in test [18] it was 1480 nM; in test [12] (setting [19]), 42.3 nM.
